Most compounds without a hit are left out; they make up all but 3.5% or so of the library.
TEAD-YAP inh: TEAD-YAP interaction inhibition; HEK-TIYL cells, TEAD-Gal4/YAP UAS-luciferase luminescence; inhibition, % at 9.12 µM; 640,000 compounds, 1.4% hits; in the data active means inhibition above about 32%;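 further: 0% = median of test compound wells and 100% = reference inhibitor wells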
MITF primary: human MITF inhibition, primary screen | AlphaScreen MITF homodimerization, bead proximity signal | inhibition, % at 2.6 µM | 650,000 compounds, 0.91% hits; in the data active means inhibition above about 50%;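 further: 0% = vehicle wells with protein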
Target sequence (O75030 whole entry, looked up): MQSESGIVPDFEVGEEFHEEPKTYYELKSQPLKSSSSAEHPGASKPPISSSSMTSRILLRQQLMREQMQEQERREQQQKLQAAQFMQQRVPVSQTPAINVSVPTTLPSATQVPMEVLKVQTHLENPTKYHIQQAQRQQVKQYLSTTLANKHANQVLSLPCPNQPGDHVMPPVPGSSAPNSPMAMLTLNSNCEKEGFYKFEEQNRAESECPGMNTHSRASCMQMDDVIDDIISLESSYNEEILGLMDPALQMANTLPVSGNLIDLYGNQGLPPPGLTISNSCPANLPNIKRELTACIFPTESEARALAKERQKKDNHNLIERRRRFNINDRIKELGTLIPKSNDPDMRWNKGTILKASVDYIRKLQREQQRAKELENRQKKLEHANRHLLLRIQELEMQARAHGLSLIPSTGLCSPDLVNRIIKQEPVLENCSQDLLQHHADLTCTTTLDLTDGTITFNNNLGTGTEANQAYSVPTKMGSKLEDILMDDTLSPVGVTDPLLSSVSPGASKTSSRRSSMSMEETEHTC
FBW7 act: activators of human E3 ligase FBW7. 650,000 compounds, 0.13% hits. AlphaScreen FBW7–phospho-cyclin E peptide binding, activator screen. AID 1259310. Q969H0. normalized activity (activation), % at 26.1 µM; in the data active means normalized activity above about 1.9%;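 further: purified mutant Fbw7 with reduced substrate affinity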
GPR151 ag: human GPR151 activation; Q8TDV0; PathHunter beta-arrestin GPR151 cells, luminescence; activation, % at 11.2 µM; 650,000 compounds, 1% hits; in the data active means activation above about 4.9%;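 further: 0% = median of compound wells and 100% = cells with positive control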
GPR151 confirm: human GPR151 activation, confirmation screen. activation, % at 11.2 µM. 6,700 tested, under 10 active. GPR151 PathHunter beta-arrestin cells, luminescence, 90 min; % of EA-reagent control over plate median. shares compounds with GPR151 ag. AID 1508609;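 active means mean percent activation across replicates above the confirmation screen cutoff of 4.91%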
GPR119 ag: counter-screen for GPR151 activators: effect on human GPR119 | AID 1508611 | 6,700 compounds, 0.3% hits | shares compounds with GPR151 ag | GPR119 PathHunter beta-arrestin cells, luminescence, 90 min; 0 = compound-well median, 100 = enzyme-acceptor control | activation, % at 11.2 µM;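 active means mean percent activation in the counterscreen above 29.09%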;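 further: counterscreen on off-target GPR119 to flag nonselective hits from the GPR151 activator screen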
* marks the source's active call; other numbers are inactive results.

CC(C)CS(=O)(=O)Nc1ccc2c(c1)N(C(=O)c1cccs1)CC2 was read as TEAD-YAP inh -2, MITF primary 6, FBW7 act 0 and GPR151 ag 0.
Screening c1ccc(Cc2c[nH]c3ccccc23)cc1 returned TEAD-YAP inh 16, MITF primary 6, FBW7 act 0, GPR151 ag 5.3*, GPR151 confirm -1 and GPR119 ag 5.
For CC(=O)c1cc(C#N)c(SCCC(C)C)nc1C the results were TEAD-YAP inh -10, MITF primary -12, FBW7 act 0, GPR151 ag 7.9*, GPR151 confirm -1 and GPR119 ag 1.
`CCCCCC(=O)N/N=C/c1cccc(OC)c1` gave TEAD-YAP inh -9, MITF primary 10, FBW7 act 0, GPR151 ag 5.2*, GPR151 confirm 0 and GPR119 ag -3.
For Cc1nc2nc(SCC(=O)Nc3cccc(Cl)c3C)nn2c(C)c1Cc1ccc(F)cc1Cl the results were TEAD-YAP inh -10, MITF primary 17, FBW7 act 0 and GPR151 ag 1.
Screening O=C(Nc1cccc(O)c1)c1cc([N+](=O)[O-])ccc1Cl returned TEAD-YAP inh 15, MITF primary -6, FBW7 act 0, GPR151 ag 6.4*, GPR151 confirm 1 and GPR119 ag 1.
Screening COc1ccc(CCNCc2ccc(-n3ccnc3)cc2)cc1 returned TEAD-YAP inh -1, MITF primary 36, FBW7 act 0 and GPR151 ag -1.
For CCC(=O)Nc1nc2c(OC)ccc(OC)c2s1 the results were TEAD-YAP inh 12, MITF primary 5, FBW7 act 0, GPR151 ag 5.0*, GPR151 confirm -1 and GPR119 ag 2.
Screening CCOC(=O)C1(CC2CC2)CCN(S(=O)(=O)c2cc(C)sc2C)CC1 returned TEAD-YAP inh 5, MITF primary 11, FBW7 act 0, GPR151 ag 6.3*, GPR151 confirm -1 and GPR119 ag 1.
`Cc1ccc(-c2ccc(SCC(=O)N3CCCC3)nn2)cc1` gave TEAD-YAP inh -19, MITF primary -9, FBW7 act 0, GPR151 ag 6.0*, GPR151 confirm 0 and GPR119 ag 10.
`N#Cc1sc2ncc3c(c2c1N)CCCC3` gave TEAD-YAP inh -6, MITF primary 4, FBW7 act 0, GPR151 ag 9.7*, GPR151 confirm 0 and GPR119 ag 13.
For CCCCCOc1ccc(CC2CCC(=O)NC2=O)cc1 (stereo not drawn) the results were TEAD-YAP inh -12, MITF primary 2, FBW7 act 0 and GPR151 ag 0.
`CCN=C1NC(=NCC)c2ccccc21` gave TEAD-YAP inh -8, MITF primary -2, FBW7 act 0 and GPR151 ag 0.
`NC(=O)/C(=C\c1ccccc1)NC(=O)c1ccccc1I` gave TEAD-YAP inh 0, MITF primary 1, FBW7 act 0 and GPR151 ag 1.
`Cc1ccccc1-c1nnc(SCC(=O)N2CCN(c3ccccc3)CC2)o1` gave TEAD-YAP inh 12, MITF primary 5, FBW7 act 0, GPR151 ag 6.5*, GPR151 confirm 1 and GPR119 ag 6.
For CC(=O)N1CCc2cc(Br)cc(S(=O)(=O)NC3CCCc4ccccc43)c21 (stereo not drawn) the results were TEAD-YAP inh -11, MITF primary 13, FBW7 act 0, GPR151 ag 5.1*, GPR151 confirm 0 and GPR119 ag 11.
For Cc1ccc(S(=O)(=O)NC(C)C(=O)Nc2cccc(C(F)(F)F)c2)cc1 (stereo not drawn) the results were TEAD-YAP inh 14, MITF primary 7, FBW7 act 0, GPR151 ag 6.0*, GPR151 confirm 0 and GPR119 ag 0.
O=C(Cn1cnc([N+](=O)[O-])n1)N1c2ccccc2Sc2ccccc21 was read as TEAD-YAP inh 4, MITF primary -2, FBW7 act 0 and GPR151 ag -1.
`CC(C)N(CCNc1cc(Nc2ccccn2)nc(N)n1)C(C)C` gave TEAD-YAP inh 6, MITF primary 1, FBW7 act 0 and GPR151 ag -1.
Screening COc1ccc(CN2CCCN(Cc3ccc(OC)cc3)C2c2ccc(OC)c(OC)c2OC)cc1 returned TEAD-YAP inh 3, MITF primary 1, FBW7 act 0 and GPR151 ag 0.
Screening CCCS(=O)(=O)N1CCCc2ccc(NC(=O)c3ccc(C)cc3)cc21 returned TEAD-YAP inh 18, MITF primary -13, FBW7 act 0 and GPR151 ag -1.
Screening O=S(=O)(c1ccc(F)cc1)N(c1cccnc1)S(=O)(=O)c1ccc(F)cc1 returned TEAD-YAP inh 14, MITF primary -1, FBW7 act 0 and GPR151 ag 3.
For COCCn1ccc2c(OCC(=O)Nc3ccc(C)cc3)cccc2c1=O the results were TEAD-YAP inh -2, MITF primary 1, FBW7 act 0 and GPR151 ag -1.
`CSc1ccc(/C=C(\C#N)c2ccccn2)cc1` gave TEAD-YAP inh -7, MITF primary 10, FBW7 act 0 and GPR151 ag -3.
`CCc1c(C(=O)Nc2ccc(C)c(F)c2)[nH]c(C)c1C(C)=O` gave TEAD-YAP inh -12, MITF primary 2, FBW7 act 0, GPR151 ag 12*, GPR151 confirm -1 and GPR119 ag -8.
O=C(NCCN1CCOCC1)c1ccc(I)cc1 was read as TEAD-YAP inh -17, MITF primary -1, FBW7 act 0 and GPR151 ag 0.
COc1ccc(C(=O)COC(=O)c2ccc(C)cc2)c(OC)c1 was read as TEAD-YAP inh 3, MITF primary -3, FBW7 act 0 and GPR151 ag 0.
For CCCn1c(SCC(=O)c2ccc(Cl)s2)n[nH]c1=O the results were TEAD-YAP inh -3, MITF primary -2, FBW7 act 0 and GPR151 ag 1.
`CC(=O)Nc1nnc(SCC(=O)N2CCN(c3ccccc3)CC2)s1` gave TEAD-YAP inh 6, MITF primary -13, FBW7 act 0 and GPR151 ag -1.
For N#CC1(C#N)CC(C=O)=C(N)C1(C#N)CC(=O)C12CC3CC(CC(C3)C1)C2 (stereo not drawn) the results were TEAD-YAP inh 6, MITF primary 4, FBW7 act 0, GPR151 ag 14*, GPR151 confirm 1 and GPR119 ag 7.

Screening results: PubChem, The Scripps Research Institute Molecular Screening Center
